Sampled rows, rich in hits. Any-hit rate of the full collection: about 3.8%.
HT1080 IDH1KD tx: qHTS for induction of synthetic lethality in tumor cells producing 2HG: qHTS for the HT-1080-IDH1KD cell line; HT-1080 IDH1 knockdown viability, ATP luminescence, 48 h; Potency, µM (series often up to 46.1 µM), for inactives: at the highest dose activity, negative = toxicity, usual class: cytotoxic; 360,000 tested, 2% active; AID 686971, 2013;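 also: 0% = DMSO wells and -100% = cell-free medium wells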
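HT-1080-IDH1KD cells (IDH1 knocked down), 750/well in RPMI with 5% FBS, treated with compound 48 h at 37 degrees C. Viability by CellTiter-Glo luminescence, normalised to DMSO and no-cell wells; concentration-response curves classed.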
HT1080-NT tox: qHTS for induction of synthetic lethality in tumor cells producing 2HG: qHTS for the HT-1080-NT fibrosarcoma cell line; HT-1080-NT fibrosarcoma viability, CellTiter-Glo ATP luminescence, 48 h; Potency, µM (series often up to 46.1 µM), for inactives: at the highest dose activity, negative = less viability, most hits filed as cytotoxic; 360,000 tested, 1.6% active; AID 686970, 2013;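 also: NT is the 2HG producing partner of a matched IDH1 knockdown line; 0% = DMSO-treated cells and -100% = media-only wells without cells; nearly all actives have a fitted effect of over 55% in size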
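Compounds were tested in concentration-response format on HT-1080-NT cells for 48 hours at 37 degrees C. Cell viability came from CellTiter-Glo luminescence; curves were classified by r2, response magnitude and activity.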
HepG2 tox: qHTS for Inhibitors of TGF-b: Cytotox Counterscreen. 410,000 tested, 0.76% active. HepG2 CAGA-GFP viability, ATP luminescence, 18 h. AID 588856, 2011. Potency, µM (series often up to 46.1 µM), for inactives: at the highest dose activity change, negative = cytotoxicity, actives largely listed as cytotoxic
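CellTiter-Glo luminescence gave cytotoxicity after 18 hours at 37 degrees C. The cells were HepG2 CAGA-GFP in 1% FBS DMEM, stimulated with 500 pg/mL TGF-beta after compound addition. %Activity was normalised to no-cell wells (complete cell-killing) and DMSO (no toxicity), and curves were fitted and classified.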
ATXN2 expr inh: Primary qHTS for Inhibitors of ATXN expression; HEK-293 ATXN2-luciferase reporter, luminescence, 24 h; Potency, µM (doses to about 57 µM), for inactives: at the highest dose activity change, negative = inhibition, actives largely listed as inhibitors; 360,000 tested, 0.72% active; AID 1745845, 2022; also: % is scaled to controls: 0 for no effect and ±100 for the full control effect; nearly all actives have a fitted effect of over 55% in size
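ATXN2-luciferase reporter cells (luciferase flanked by upstream and downstream ATXN2 gene portions) were treated 24 h at 37 °C with compounds at up to 57 uM. SteadyGlo luminescence gave expression; GF-AFC fluorescence gave viability.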
ATXN viability: Viability Counterscreen for Primary qHTS for Inhibitors of ATXN expression; S2 cells (HEK-293 line with an ATXN2-luciferase reporter) viability, CellTiter-Fluor protease fluorescence, 24 h; Potency, µM (titrated, usually from 56.7 µM), actives largely listed as cytotoxic; 400,000 tested, 0.49% active; also: nearly all actives have a fitted effect of over 40% in size
TGFb SMAD3 inh: qHTS for Inhibitors of TGF-b. HepG2 CAGA-GFP TGF-b/SMAD3 reporter, GFP fluorescence, 18 h; TGF-beta stimulated, 500 pg/mL final. Potency, µM (doses to about 46.1 µM), without a hit: top-dose activity, negative = inhibition, hits mostly inhibitors. 410,000 tested, 1.2% active. AID 588855, 2011; also: % is scaled to controls: 0 for no effect and ±100 for the full control effect; nearly all actives have a fitted effect of over 65% in size
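HEPG2 CAGA-GFP reporter cells (1000/well, DMEM with 1% FBS) received compounds, then recombinant TGF-beta at 500 pg/mL final for 18 hours at 37 degrees C. Per-cell GFP summed per well was normalised to unstimulated and stimulated DMSO controls before curve fitting.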
An asterisk follows results filed as active. Calls follow the shape of the dose curve; as a rule, active = well fitted curve in the direction sought with a large enough effect; inconclusive = small, poorly fitted or top-dose-only effect, or another doubt; inactive = no such curve, though single readings can be large; an effect the other way counts as inactive or inconclusive. Potency is read from the fitted curve at half-maximal effect.

What do the screens show for `Cc1cnc(-n2ncc(C(=O)N(C)CC3CCCN(C)C3)c2C2CC2)nc1-c1cccs1` (stereo not drawn)?
ATXN viability: inactive

How did O=C(NCc1ccco1)c1ccc2c(c1)N(Cc1c(F)cccc1Cl)C(=O)c1ccccc1S2 do in these assays?
HepG2 tox: -1.9%; ATXN2 expr inh: 9.9%; ATXN viability: inactive; TGFb SMAD3 inh: inconclusive

How did Cc1ccc(C)c(Nc2nn3c(=O)c4ccc(C(=O)NCc5cccs5)cc4nc3s2)c1 do in these assays?
HepG2 tox: 6.31µM*; TGFb SMAD3 inh: 5.01µM*

How did Cc1ccc2nsnc2c1NC(=O)Cc1ccc(Cl)cc1 do in these assays?
HT1080 IDH1KD tx: 7.5%; HT1080-NT tox: 7.9%; HepG2 tox: -7.9%; ATXN2 expr inh: -2.6%; ATXN viability: inactive; TGFb SMAD3 inh: -4.5%

Results for Cc1cc(C)c(CN2CCN(C(=O)Cn3cnc(C(=O)Nc4ccc(C)c(C)c4)n3)CC2)c(C)c1 ?
HT1080 IDH1KD tx: -97.4%; HT1080-NT tox: inconclusive; HepG2 tox: -99.5%; ATXN2 expr inh: inconclusive; ATXN viability: inconclusive; TGFb SMAD3 inh: 15.8µM*

What do the screens show for `Cc1nn(CC(=O)NC2CCCCC2)c(=O)c2cc3cc(F)ccc3n12`?
HepG2 tox: -7.1%; ATXN2 expr inh: 8.5%; ATXN viability: inactive; TGFb SMAD3 inh: -4.4%

Results for O=C(Nc1ccc(N2CCOCC2)cc1)c1cnccn1 ?
HT1080 IDH1KD tx: -19.6%; HT1080-NT tox: -2.6%; HepG2 tox: -7.7%; ATXN2 expr inh: 2.51µM*; ATXN viability: inactive; TGFb SMAD3 inh: -4.2%

What do the screens show for `Cc1ccc(OCC(O)Cn2c(=N)n(Cc3ccccc3)c3ccccc32)cc1` (stereo not drawn)?
HT1080 IDH1KD tx: 18.4µM*; HT1080-NT tox: -24.6%; HepG2 tox: 12.6µM*; ATXN2 expr inh: inconclusive; ATXN viability: inconclusive; TGFb SMAD3 inh: inconclusive

What do the screens show for `CCCCN(CCCNC(=O)C1CCN(C(=O)c2cc3sccc3n2C)CC1)Cc1ccccc1`?
HT1080 IDH1KD tx: inconclusive; HT1080-NT tox: 18.4µM*; HepG2 tox: -24.7%; ATXN2 expr inh: inconclusive; ATXN viability: inactive; TGFb SMAD3 inh: inconclusive

Results for c1c2c(cc3sc(N4CCCCC4)nc13)OCO2 ?
HT1080 IDH1KD tx: -29.2%; HT1080-NT tox: inconclusive; HepG2 tox: 10µM*; ATXN2 expr inh: 20.8%; ATXN viability: inconclusive; TGFb SMAD3 inh: inconclusive

Results for C[C@H](CO)N1C[C@H](C)[C@@H](CN(C)S(=O)(=O)c2cn(C)cn2)Oc2c(NC(=O)Nc3ccc(C(F)(F)F)cc3)cccc2C1=O ?
HT1080 IDH1KD tx: -2.5%; HT1080-NT tox: 1.5%; HepG2 tox: -7.6%; ATXN2 expr inh: -3.2%; ATXN viability: inactive; TGFb SMAD3 inh: -15.1%

What do the screens show for `O=C(O)c1ccc(Nc2nc(-c3ccccc3)nc3ccccc23)cc1`?
HT1080 IDH1KD tx: -16.4%; HT1080-NT tox: -26.5%; HepG2 tox: -29.3%; ATXN viability: inconclusive; TGFb SMAD3 inh: -9.7%

Results for Nc1ccc(C(=O)N2CC3CC(CN(Cc4ccccc4)C3)C2)cc1 ?
ATXN2 expr inh: 0.3%; ATXN viability: inactive

How did CCOc1cc(CNc2ccc(O)cc2)ccc1OCc1ccc(Cl)cc1 do in these assays?
HepG2 tox: -101.7%; ATXN2 expr inh: -7.8%; ATXN viability: inconclusive; TGFb SMAD3 inh: 12.6µM*

What do the screens show for `Fc1ccc(OCCCCCCN2CCCC2)cc1`?
HT1080 IDH1KD tx: -4.4%; HT1080-NT tox: 6.6%; HepG2 tox: -32.9%; ATXN2 expr inh: -3.9%; ATXN viability: inactive; TGFb SMAD3 inh: inconclusive

High-throughput results from PubChem.
